Experimental data published in PubChem BioAssay AID1159537 (DiRusso Lab, Biochemistry Department, University of Nebraska, 2015).
About 370 (0.84%) of roughly 44,000 compounds were called active. The rule behind the calls is not given here. The sample as a whole holds a higher share of actives than the screen did.

Experiment: inducers of TAG accumulation in Chlamydomonas, primary screen, qHTS, Chlamydomonas reinhardtii (AID 1159537);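 note: hits raise Nile Red signal meaning more stored TAG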
Settings: Nile Red fluorescence, 72 h, screened at 10 µM (by protocol)

| Structure (SMILES) | outcome |
| --- | --- |
| O=C(Cc1ccc(Cl)cc1)N1CCN(c2ccc(Cl)cc2[N+](=O)[O-])CC1 | inactive |
| CS(=O)(=O)N(Cc1ccc(C(=O)Nc2cccnc2)cc1)c1ccccc1 | inactive |
| CCOc1ccc(NC(=O)C(=O)NCCc2ccc(Cl)cc2)cc1 | inactive |
| CC(=O)c1ccc(N2CCN(C(=O)c3c(F)c(F)cc(C)c3Cl)CC2)c(F)c1 | inactive |
| COc1ccc(N(CC(=O)N(C)Cc2ccccc2)S(C)(=O)=O)cc1OC | inactive |
| O=C(C1=C(O)C(=O)N(c2ncccn2)C1c1cccc([N+](=O)[O-])c1)c1ccco1 (stereo unspecified) | inactive |
| CC(=O)N(c1ccccc1)C1CC(C)Nc2ccccc21 (stereo unspecified) | inactive |
| Cc1cccc(OCC(=O)Nc2cc(-c3nc4ncccc4o3)ccc2C)c1 | inactive |
| O=C(O)c1ccccc1C(=O)c1ccc(O)cc1O | inactive |
| Cc1ccccc1N(C(F)F)S(=O)(=O)c1cc([N+](=O)[O-])ccc1C | inactive |
| O=C(Nc1ccccc1)Nc1ccccc1C(=O)N1CCOCC1 | active |
| CCOc1ccccc1NC(=O)COc1ccc(Br)c(C)c1 | inactive |
| Cc1ccc(C(C)C)c(OCC(O)CN2CCCC(C)C2)c1 (stereo unspecified) | inactive |
| Clc1ccccc1OCCCCN1CCOCC1 | active |
| CCC(=O)Nc1ccccc1C(=O)N1CCN(Cc2ccccc2)CC1 | inactive |
| O=C(Nc1ccc(C(=O)N2CCOCC2)cc1)C1COc2ccccc2O1 (stereo unspecified) | inactive |
| CCn1c2c(c3cc([N+](=O)[O-])ccc31)CCCC2=O | inactive |
| COc1ccc(Cl)cc1NC(=O)CSc1nc2ncccc2[nH]1 | inactive |
| CC(=O)NS(=O)(=O)c1ccc(NC(=O)C2C3C=CC(C3)C2C(=O)O)cc1 (stereo unspecified) | inactive |
| Clc1ccc(CN2CCOCC2)c(Cl)c1 | inactive |
| O=[N+]([O-])c1ccccc1OCCCCN1CCCCC1 | inactive |
| O=C(NCCCN1CCOCC1)c1ccccc1Br | inactive |
| COc1cc(C=O)cc(Br)c1OCc1ccccn1 | inactive |
| CC1(C)CC(=O)c2cnc3cc(-c4ccccc4)nn3c2C1 | inactive |
| Clc1cc(Br)ccc1OCCCCN1CCOCC1 | active |
| O=S(=O)(Nc1cccc(O)c1)c1ccc(-c2ccccc2)cc1 | inactive |

| Structure (SMILES) | outcome |
| --- | --- |
| Cc1ccc(NC(=O)c2ccccc2Br)cc1C | inactive |
| Clc1ccc(-n2nnnc2SCc2nn[nH]n2)cc1 | inactive |
| Nc1cc(-c2ccccc2)nn1-c1ccccc1 | inactive |
| CCN(CC)CCC(=O)c1ccc(C(C)C)cc1 | inactive |
| O=C(NCc1ccncc1)C(=O)NCc1ccco1 | inactive |
| O=S(=O)(NCCN1CCOCC1)c1ccc(I)cc1 | inactive |
| NCCNc1ccc([N+](=O)[O-])c(N2CCCCC2)c1 | inactive |
| CC(C)(C)C1CCC(NCc2ccncc2)CC1 (stereo unspecified) | active |
| O=[N+]([O-])c1ccccc1/C=C/CN1CCN(C/C=C/c2ccccc2)CC1 | inactive |
| Clc1ccc(-c2nnc3ccc(NCc4ccccc4)nn23)cc1 | inactive |
| CCOc1ccc(NC(=O)C(=O)NCc2ccccc2OC)cc1 | inactive |
| CCCc1ccc(OCC(O)CN2CCN(CCO)CC2)cc1 (stereo unspecified) | inactive |
| O=C(Nc1ccc(OCC(=O)N2CCOCC2)cc1)c1cc(F)c(F)cc1Cl | inactive |
| O=S(=O)(CCc1ccccc1)Nc1ccccc1 | inactive |
| COc1ccc(C(O)=C2C(=O)C(=O)N(CCN3CCOCC3)C2c2ccncc2)cc1C (stereo unspecified) | inactive |
| Clc1ccc(OCCCCN2CCOCC2)c(Br)c1 | active |
| O=C1CC(NCCc2ccccc2)C(=O)N1c1ccc(F)cc1 (stereo unspecified) | inactive |
| NC(=O)c1cc(NC(=O)CCC(=O)O)ccc1N1CCOCC1 | inactive |
| C(=C\c1ccccc1)/CN1CCN(CC2CCCCC2)CC1 | active |
| O=C(O)Cn1c2ccccc2c2cc([N+](=O)[O-])ccc21 | inactive |
| C=CCNC(=O)COc1ccc(C)cc1Br | inactive |
| COc1ccc(-c2cc(C(=O)Nc3cccnc3)c3ccccc3n2)cc1 | inactive |
| Cc1nnc(NC(=O)CSc2nnnn2-c2ccc(Cl)cc2)s1 | inactive |
| CC(=O)Nc1ccc(NC(=O)c2ccc(F)cc2)cc1 | inactive |
| O=C(c1ccc([N+](=O)[O-])cc1)N1CCN(C2CCCC2)CC1 | inactive |
| Cc1ccc(CNC(=O)c2ccccc2Br)cc1 | inactive |

| Structure (SMILES) | outcome |
| --- | --- |
| Cc1cc(N/C=C/C(=O)c2cccs2)no1 | inactive |
| O=C(CCCOc1ccc(Cl)cc1Cl)N1CCCC1 | inactive |
| Cn1c(SCC(=O)Nc2cccc([N+](=O)[O-])c2)nc2ccccc21 | inactive |
| COc1cccc(NC(=O)CN2CCN(c3nc4ccc([N+](=O)[O-])cc4s3)CC2)c1 | inactive |
| COc1ccc(-c2cn3c4ccccc4n(CCN4CCOCC4)c3n2)cc1 | inactive |
| COc1ccc(OC)c(NC(=O)CC2CCCCC2)c1 | inactive |
| Cc1ccc(C(=O)CNc2ccc(F)cc2)cc1 | inactive |
| CS(=O)(=O)N(CC(=O)N1CCCC1)c1ccc(I)cc1 | inactive |
| COc1ccc(S(=O)(=O)N2CCN(c3ccccc3F)CC2)cc1OC | inactive |
| CCCC(=O)Nc1cccc(NC(=O)COc2ccc(C)c(C)c2)c1 | inactive |
| CC(=O)c1nc2cc([N+](=O)[O-])ccc2n1Cc1ccccc1 | active |
| CC1=C(C(=O)Nc2ccc(C)cn2)C(c2cccc(Cl)c2Cl)C2=C(CCCC2=O)N1 (stereo unspecified) | inactive |
| CN(C)CCNC(=O)c1ccc(Cl)cc1 | inactive |
| Cc1ccc(CN2CCOCC2)c(C)c1 | inactive |
| Cc1cc(C)nc(NS(=O)(=O)c2ccc(N/C=C\C(=O)c3cccs3)cc2)n1 | inactive |
| Cc1cc(C)c(NC(=O)c2ccc(F)cc2)c(C)c1 | inactive |
| O=C1CC(N2CCc3ccccc3C2)C(=O)N1c1ccc([N+](=O)[O-])cc1 (stereo unspecified) | active |
| Cc1cc(C)c2nc(C)cc(Nc3ccc4c(c3)OCCO4)c2c1 | inactive |
| Cc1ccc(S(=O)(=O)N2CCC(N3CCCCCC3)CC2)cc1 | inactive |
| Cc1nc(-c2c[nH]c3ccccc23)cs1 | inactive |
| O=C(O)c1sc2cc(F)ccc2c1Cl | inactive |
| OCCN(Cc1ccccc1)Cc1ccc(-c2ccccc2)cc1 | inactive |
| CC1(C)Cc2ccccc2/C(=C(\C#N)C(=O)Nc2cccc([N+](=O)[O-])c2)N1 | inactive |
| O=C(Nc1cccnc1)c1cccc(C(=O)Nc2cccnc2)c1 | inactive |
| O=C(COc1ccc(Br)cc1)Nc1ccc(N2CCOCC2)cc1 | inactive |
| NC(=O)c1ccc(NC(=O)C(Sc2ccccc2)c2ccccc2)cc1 (stereo unspecified) | inactive |

| Structure (SMILES) | outcome |
| --- | --- |
| O=C1C(=O)N(c2ccccc2)C(c2ccccc2[N+](=O)[O-])C1=C(O)c1ccccc1 (stereo unspecified) | inactive |
| Cc1ccccc1-c1nc(-c2ccncc2)no1 | inactive |
| Clc1ccc(OCCN2CCCCCC2)cc1 | inactive |
| CNC(=O)C(=O)NCCc1ccccc1 | inactive |
| CCN1CCN(C2CCN(Cc3ccccc3)CC2)CC1 | inactive |
| COc1ccc(Nc2nc(Nc3ccc(OC)cc3)nc(N3CCNCC3)n2)cc1 | inactive |
| CC(=O)Nc1ccc(CN2CCN(c3ccc(C(C)=O)cc3)CC2)cc1 | inactive |
| O=C(Nc1cccc(Cl)c1Cl)c1ccc(I)o1 | inactive |
| COc1ccccc1/C=C(/C#N)c1nc2ccccc2[nH]1 | inactive |
| Clc1ccc(OCCOCCN2CCCC2)c(Br)c1 | active |
| CCc1ccc(OCCN2CCCC(C)C2)cc1 (stereo unspecified) | inactive |
| NC(=O)c1ccc2[nH]c3c(c2c1)CCCC3 | inactive |
| COc1ccc(C2C(=C(O)c3ccc(C)cc3)C(=O)C(=O)N2c2ccccn2)cc1 (stereo unspecified) | inactive |
| O=C(Cc1ccc(F)cc1)NCc1ccncc1 | inactive |
| Cc1cc(OCCCCN2CCOCC2)ccc1C(C)C | active |
| Cc1cccc(NC(=O)C(=O)NC(C)c2ccccc2)c1 (stereo unspecified) | inactive |
| O=C(NCc1cccnc1)C(O)(c1ccccc1)c1ccccc1 | inactive |
| O=C(Nc1cccc(F)c1)N1CCN(c2ccccc2F)CC1 | inactive |
| Cc1ccc(OCCOCCN2CCOCC2)c([N+](=O)[O-])c1 | active |
| CNC(=O)CN(c1ccc(F)cc1)S(C)(=O)=O | inactive |
| COc1ccc(Cl)cc1N(CC(=O)NCC1CCCO1)S(C)(=O)=O (stereo unspecified) | inactive |
| COc1ccc(C(=O)N2CCC(C(=O)Nc3ccc(OCc4ccccc4)cc3)CC2)cc1 | inactive |
| c1ccc(CCc2nc(-c3ccncc3)no2)cc1 | active |
